# From the supplement of paper PMC12067093, “Discovery and optimisation of a covalent ligand for TRIM25 and its application to targeted protein ubiquitination” (Chemical Science, 2025)
# Of roughly 21,000 targets only a part is listed; those with the largest changes were picked by preference.
# Compound: CC1Cc2ccccc2N1C(=O)C1CCCN(C1)C(=O)CCl (mixture of isomers) [TRIM25 ligand 11 (diastereomer mixture)]
# Experiment: probe-labelled cysteine peptide fold change vs DMSO (competition) (log2 fold change); higher = less target engagement (more negative = stronger competition)
# Conditions: 50 µM; THP-1; incubation time: 4 h
# 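Also: competitive chemoproteomic profiling in live THP-1 cells with an iodoacetamide desthiobiotin (IA-DTB) probe, comparing probe-labelled peptide intensities in compound-treated cells against DMSO-treated controls.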
# UniProt P09960, sequence (P09960 whole entry, looked up): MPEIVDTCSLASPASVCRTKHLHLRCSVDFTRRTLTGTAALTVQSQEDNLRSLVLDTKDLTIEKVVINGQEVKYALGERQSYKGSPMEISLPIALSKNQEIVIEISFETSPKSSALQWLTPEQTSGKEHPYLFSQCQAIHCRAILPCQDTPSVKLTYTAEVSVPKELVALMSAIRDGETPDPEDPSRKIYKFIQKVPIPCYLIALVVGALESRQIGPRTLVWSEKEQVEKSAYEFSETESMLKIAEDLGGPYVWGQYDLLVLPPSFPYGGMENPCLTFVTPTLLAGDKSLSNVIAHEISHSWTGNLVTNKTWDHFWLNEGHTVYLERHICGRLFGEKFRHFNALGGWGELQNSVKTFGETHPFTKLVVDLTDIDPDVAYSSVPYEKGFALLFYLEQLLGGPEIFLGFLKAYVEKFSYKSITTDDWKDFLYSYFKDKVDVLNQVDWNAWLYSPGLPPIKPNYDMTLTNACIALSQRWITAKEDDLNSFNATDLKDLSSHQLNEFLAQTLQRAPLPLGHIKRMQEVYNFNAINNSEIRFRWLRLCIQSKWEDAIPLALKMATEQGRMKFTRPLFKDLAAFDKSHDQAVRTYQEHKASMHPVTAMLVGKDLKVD
# UniProt P16455, sequence (P16455 whole entry, looked up): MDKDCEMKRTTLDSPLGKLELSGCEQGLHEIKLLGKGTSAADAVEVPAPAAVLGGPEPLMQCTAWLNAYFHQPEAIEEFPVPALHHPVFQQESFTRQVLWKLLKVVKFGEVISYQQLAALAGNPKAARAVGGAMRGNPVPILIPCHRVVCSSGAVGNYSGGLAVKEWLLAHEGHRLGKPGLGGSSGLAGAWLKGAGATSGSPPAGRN
# UniProt Q9UBG0, sequence (Q9UBG0 whole entry, looked up): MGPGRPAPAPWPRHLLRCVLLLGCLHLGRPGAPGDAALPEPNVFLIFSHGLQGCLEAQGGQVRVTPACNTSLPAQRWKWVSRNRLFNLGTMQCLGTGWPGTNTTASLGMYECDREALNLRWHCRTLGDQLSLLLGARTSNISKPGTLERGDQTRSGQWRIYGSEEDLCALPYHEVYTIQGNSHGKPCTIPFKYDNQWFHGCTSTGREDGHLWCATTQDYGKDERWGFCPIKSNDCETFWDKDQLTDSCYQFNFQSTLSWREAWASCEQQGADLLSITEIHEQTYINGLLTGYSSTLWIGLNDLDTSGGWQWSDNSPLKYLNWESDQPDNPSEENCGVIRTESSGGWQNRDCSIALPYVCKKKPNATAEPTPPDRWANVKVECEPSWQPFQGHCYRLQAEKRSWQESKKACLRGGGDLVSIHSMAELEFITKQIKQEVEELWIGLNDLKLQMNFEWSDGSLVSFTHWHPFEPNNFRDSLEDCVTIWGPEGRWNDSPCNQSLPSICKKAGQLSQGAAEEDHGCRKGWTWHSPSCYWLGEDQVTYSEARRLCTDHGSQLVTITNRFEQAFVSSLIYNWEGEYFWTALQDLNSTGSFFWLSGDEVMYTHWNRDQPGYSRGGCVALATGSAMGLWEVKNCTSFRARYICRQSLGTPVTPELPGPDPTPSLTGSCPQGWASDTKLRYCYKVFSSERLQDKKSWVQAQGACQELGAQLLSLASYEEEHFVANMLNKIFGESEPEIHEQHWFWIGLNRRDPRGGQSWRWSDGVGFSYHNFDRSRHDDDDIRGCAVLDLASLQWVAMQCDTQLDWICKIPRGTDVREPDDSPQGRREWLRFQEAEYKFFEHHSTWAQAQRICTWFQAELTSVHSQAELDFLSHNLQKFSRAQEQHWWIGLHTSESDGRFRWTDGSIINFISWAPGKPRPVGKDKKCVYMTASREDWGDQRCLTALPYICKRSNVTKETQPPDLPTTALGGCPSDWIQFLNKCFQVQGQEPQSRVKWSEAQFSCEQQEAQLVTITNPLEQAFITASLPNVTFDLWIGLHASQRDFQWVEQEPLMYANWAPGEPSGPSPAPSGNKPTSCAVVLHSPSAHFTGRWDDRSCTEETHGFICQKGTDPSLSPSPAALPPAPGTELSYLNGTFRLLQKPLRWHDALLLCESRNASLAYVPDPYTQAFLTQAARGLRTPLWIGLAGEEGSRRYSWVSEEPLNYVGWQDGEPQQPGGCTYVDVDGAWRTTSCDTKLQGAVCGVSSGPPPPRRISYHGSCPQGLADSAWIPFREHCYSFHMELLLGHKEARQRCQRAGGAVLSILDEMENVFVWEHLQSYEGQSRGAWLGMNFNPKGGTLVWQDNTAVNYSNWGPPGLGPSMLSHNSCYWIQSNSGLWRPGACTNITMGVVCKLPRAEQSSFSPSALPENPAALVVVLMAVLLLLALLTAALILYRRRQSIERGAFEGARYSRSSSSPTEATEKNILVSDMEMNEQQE
row,Target,probe-labelled cysteine peptide fold change
1,MGMT_P16455_145_GNPVPILIPCHR (UniProt P16455),-1.05
2,LTA4H_P09960_26_CSVDFTR (UniProt P09960),-0.00265
3,MT1E_P04732_50_CAQGCVCK<|>MT1F_P04733_50_CAQGCVCK<|>MT1B_P07438_50_CAQGCVCK<|>MT1L_Q93083_50_CAQGCVCK (UniProt Q93083+P07438+P04733+P04732),0.116
4,MTMR1_Q13613_438_TSVVVHCSDGWDR (UniProt Q13613),-0.0364
5,MRC2_Q9UBG0_201_YDNQWFHGCTSTGR (UniProt Q9UBG0),-1.05
